PubChem BioAssay AID2620 (National Center for Advancing Translational Sciences (NCATS), 2010)
Inconclusive results are not listed. Activity calls are given as the source filed them. Calls come from the whole dose curve; as a rule, active = well fitted curve in the direction sought with a large enough effect; inconclusive = small, poorly fitted or top-dose-only effect, or another doubt; inactive = no such curve, though single readings can be large or run the other way.

Molecular target: Pyruvate kinase PKM (Homo sapiens) (UniProt P14618)
Sequence (P14618 whole entry, looked up, canonical isoform): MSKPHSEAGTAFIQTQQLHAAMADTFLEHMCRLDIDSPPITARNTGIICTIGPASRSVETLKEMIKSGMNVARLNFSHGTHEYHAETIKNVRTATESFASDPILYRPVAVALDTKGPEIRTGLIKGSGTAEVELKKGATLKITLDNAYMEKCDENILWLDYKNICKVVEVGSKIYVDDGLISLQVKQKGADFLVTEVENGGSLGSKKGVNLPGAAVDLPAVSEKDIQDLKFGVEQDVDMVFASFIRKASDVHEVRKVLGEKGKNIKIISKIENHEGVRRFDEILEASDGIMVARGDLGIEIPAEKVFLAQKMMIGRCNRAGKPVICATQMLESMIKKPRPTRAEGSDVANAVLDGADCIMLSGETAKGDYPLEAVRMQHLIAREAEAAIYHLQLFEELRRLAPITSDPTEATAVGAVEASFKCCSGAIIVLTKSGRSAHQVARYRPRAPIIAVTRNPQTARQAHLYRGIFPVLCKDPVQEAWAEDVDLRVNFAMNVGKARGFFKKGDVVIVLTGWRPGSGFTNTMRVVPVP
Assay: Secondary LDH Assay for Activators of Human Pyruvate Kinase M1 Isoform: for Probe SAR
Conditions: purified hPK-M1, LDH-coupled NADH fluorescence kinetic; series mostly up to 58.2 µM
Excerpt: NIH Chemical Genomics Center [NCGC]
Matthew G. Vander Heiden, M.D., Ph.D. [Harvard Medical School, 77 Avenue Louis Pasteur, Boston, MA 02115]
Human pyruvate kinase […] (hPK-M1)enzyme was supplied as a highly purified (>95% pure) preparation from Harvard Medical School and a secondary assay was used to evaluate compounds. This assay couples the formation of pyruvate from […] using lactate dehydrogenase (LDH) and NADH. The depletion of NADH is followed in a fluorescent-based kinetic assay that follows the formation of pyruvate to lactate, as catalyzed LDH. Pyruvate kinase substrates, PEP and ADP, were present in the assay at 0.1 mM and 4 mM respectively. In this kinetic assay initial rates were determined by following the fluorescence of NADH depletion.
NCGC Assay Protocol Summary:
Three uL of substrate mix (final concentration, 50 mM Tris-Cl pH 8.0, 200 mM KCl, 15 mM MgCl2, 0.1 mM PEP, 4.0 mM ADP, and 0.2 mM NADH) was dispensed into black-solid 1536 well plates. 23 nL of compounds were delivered by a pin tool and 1 uL of enzyme mix (final concentrations, 10 nM hPK-M1 and 1 uM of LDH) was added. Plates were immediately placed in ViewLux (Perkin Elmer) and NADH fluorescence was determined at 30 second exposure intervals for between 3 and 6 minutes. Data were normalized to the uninhibited controls.

outcome, inactive:
Cc1ccc(NS(=O)(=O)c2ccc3c(c2)N(C)CCO3)cc1C
Cc1ccc(NS(=O)(=O)c2cc3c(cc2-c2ccccc2)NC(=O)CO3)cc1C
Cc1ccc(Cl)cc1NS(=O)(=O)c1cc2c(cc1Cl)CCC(=O)N2
CN(C)c1cccc(S(=O)(=O)N2CCN(S(=O)(=O)c3ccc4c(c3)OCCO4)CC2)c1
Cc1ccc(NS(=O)(=O)c2ccc3c(c2)CCC(=O)N3)cc1
N#Cc1ccc(NS(=O)(=O)c2ccc3c(c2)CCC(=O)N3)cc1
COc1cc(N2C(=O)c3ccccc3C2=O)c2ncccc2c1
Cc1ccc(Nc2c(-c3ccc(C)s3)nc3cccc(C)n23)cc1
O=C1CCc2cc(S(=O)(=O)Nc3ccccc3-c3ccccc3)ccc2N1
O=C1CCc2cc(S(=O)(=O)Nc3ccc4ccccc4c3)ccc2N1
COc1ccccc1OC1=NS(=O)(=O)c2ccccc21
Cc1ccc2nc(-c3cccs3)c(Nc3ccccc3)n2c1
Cc1c(Cl)cccc1NS(=O)(=O)c1cc2c(cc1Cl)CCC(=O)N2
O=C1c2ccccc2C(=O)N1c1ncccc1O
CNc1cccc(S(=O)(=O)N2CCCN(S(=O)(=O)c3ccc4c(c3)OCCO4)CC2)c1
COc1ccc(Nc2c(-c3ccc(C)o3)nc3ccccn23)cc1
CN=c1nc(-c2ccccc2)n(-c2ccccc2)s1
Cc1ccc(Nc2c(-c3ccsc3)nc3cccc(C)n23)cc1
Nc1cc(S(=O)(=O)N2CCN(S(=O)(=O)c3ccc4c(c3)OCCO4)CC2)ccn1
Cc1ccc(NS(=O)(=O)c2ccc3c(c2)CCC(C)(C)O3)cc1C
Cc1ccc(NS(=O)(=O)c2ccc3c(c2)CCO3)cc1C
Cc1ccc2nc(-c3ccc(C)o3)c(Nc3ccc(F)cc3)n2c1
Cc1ccc(NS(=O)(=O)c2cc3c(cc2F)NC(=O)CC3)cc1Cl
Cc1ccc2nc(-c3ccc(C)o3)c(Nc3ccc(Cl)cc3)n2c1
Cc1ccc(NS(=O)(=O)c2cc3c(cc2N2CCC2)NC(=O)CC3)cc1C
O=C1CCc2cc(S(=O)(=O)Nc3cccc(-c4ccccc4)c3)ccc2N1
O=C1c2ccccc2C(=O)N1c1cccc2cccnc12
Cn1c2cc(S(C)=O)sc2c2cnn(Cc3cccc(O)c3)c(=O)c21 (stereo not given)
O=C1CCc2cc(S(=O)(=O)Nc3cccc(C(F)(F)F)c3)ccc2N1
Cc1ccc(NS(=O)(=O)c2ccc(F)cc2)cc1C
COc1ccccc1N1C(=O)c2ccccc2C1=O
O=C1CCc2cc(S(=O)(=O)Nc3ccc(Cl)c(Cl)c3)c(F)cc2N1
O=C1c2ccccc2C(=O)N1Cc1ccccc1
Cc1ccc(Cl)cc1NS(=O)(=O)c1cc2c(cc1F)NC(=O)CC2
O=C1CCc2cc(S(=O)(=O)Nc3cccc4ccccc34)ccc2N1
COc1ccc(N2C(=O)c3ccccc3C2=O)cc1
O=C1c2ccccc2C(=O)N1c1cccc2ccncc12
Cc1cc(N2C(=O)c3ccccc3C2=O)no1
Cc1cccc(OC2=NS(=O)(=O)c3ccccc32)c1
Cc1ccc(NC(=O)c2ccc3c(c2)CCC(=O)N3)cc1C
